In PubChem BioAssay (NCATS):
Records with an inconclusive call do not appear. The source made the active and inactive calls. Unless noted, calls come from the whole dose curve; as a rule, active = well fitted curve in the direction sought with a large enough effect; inconclusive = small, poorly fitted or top-dose-only effect, or another doubt; inactive = no such curve, though single readings can be large; an effect the other way counts as inactive or inconclusive.

How the values were obtained:
[1] = Cellular Toxicity (caspase-3) HepG2 (AID 654);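 note: cells exposed to compound for 16 hours before reading; 0% = DMSO alone and 100% = caspase signal from 100 µM tamoxifen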
Procedure, shortened: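 Concentration-response AC50 values reflect caspase-3/7 induction in HepG2 cells after 16 hours of compound exposure, quantified by luminescence from liberated aminoluciferin and referenced to 100 uM tamoxifen as full stimulation.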

[2] = Cellular Toxicity (caspase-3) Jurkat (AID 655);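 note: cells exposed to compound for 16 h at 37 °C before reading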
Procedure, shortened: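 qHTS in human Jurkat T-cell leukemia line: 16 hr compound treatment at 37 °C, caspase-3/7 activity measured by Caspase-Glo luminescence. AC50 derived from Hill equation.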

[3] = Cellular Toxicity (caspase-3) HUV-EC-C (AID 656);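 note: 0% = DMSO basal and 100% = 100 µM tamoxifen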
Procedure, shortened: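 Concentration-dependent caspase 3/7 induction was assessed in HUV-EC-C cells exposed for 16 hours. Data scaled between DMSO and tamoxifen (100 uM) controls.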

[4] = Cellular Toxicity (caspase-3) SHSY5Y (AID 657)
Procedure, shortened: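 Readout: caspase-cleaved peptide-aminoluciferin substrate driving luciferase light in SH-SY5Y neuroblastoma cells after 16 h treatment. Response normalized to DMSO and 10 uM staurosporine controls.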

[5] = Cellular Toxicity (caspase-3) BJ (AID 658);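 note: 0% = DMSO basal and 100% = 10 µM staurosporine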
Procedure, shortened: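 qHTS, BJ fibroblasts, 1000 cells/well; 5 hr preincubation, 16 hr compound, 37 °C; Caspase-Glo 3/7 reagent, 1 hr RT; luminescence. DMSO = 0%, 10 uM staurosporine = 100%. Hill-equation AC50.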

[6] = Cellular Toxicity (caspase-3) MRC-5 (AID 659);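 note: 0% = DMSO basal and 100% = 10 µM staurosporine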
Procedure, shortened: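 MRC-5 fibroblasts, 1500/well; 16 h cpd, 37 °C; Caspase-Glo 3/7, 1 h RT; lumi read. Norm: DMSO = 0%, 10 uM staurosporine = 100%. Hill-fit AC50 from qHTS conc-response.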

[7] = Cellular Toxicity (caspase-3) Mesangial (AID 660);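 note: combined caspase 3 and 7 activity read by Caspase-Glo luminescence; cells exposed to compound for 16 h before the caspase read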
Procedure, shortened: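 AC50 values come from Hill-equation fits of caspase 3/7 activation, measured as Caspase-Glo luminescence in human glomerular mesangial cells exposed to compound for 16 h at 37 °C; 100% set by 100 uM tamoxifen.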

[8] = Cellular Toxicity (caspase-3) SK-N-SH (AID 661);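 note: 0% = DMSO basal and 100% = 10 µM staurosporine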
Procedure, shortened: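 Apoptosis readout in SK-N-SH neuroblastoma: Caspase-Glo 3/7 luminescence following 16 hr treatment in complete culture medium. Normalization used DMSO and 10 uM staurosporine controls.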

[9] = Cellular Toxicity (caspase-3) H-4-II-E (AID 663);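 note: cells exposed to compound for 16 hr before readout; 0% = DMSO basal and 100% = 100 µM tamoxifen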
Procedure, shortened: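 H-4-II-E rat hepatoma, 1500 cells/well, 5 hr settle at 37 °C; compound 16 hr, 37 °C, complete medium; Caspase-Glo 3/7, 20 min RT; luminescence. DMSO = 0%, 100 uM tamoxifen = 100%; Hill-equation AC50.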

[10] = Cellular Toxicity (caspase-3) Hek293 (AID 664);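 note: cells exposed to compound for 16 h at 37 °C before readout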
Procedure, shortened: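 Apoptosis readout: Caspase-Glo 3/7 signal in human HEK293 cells following 16-hour compound incubation. Responses scaled between DMSO baseline and 100 uM tamoxifen.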

[11] = Cellular Toxicity (caspase-3) N2a (AID 665);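 note: compound exposure lasted 16 h at 37 °C before readout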
Procedure, shortened: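 Concentration-response qHTS: compound-induced caspase-3/7 luminescence in N2a cells (16 h, 37 °C), relative to DMSO and 10 uM staurosporine controls; AC50 obtained using the standard Hill equation.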

[12] = Cellular Toxicity (caspase-3) NIH 3T3 (AID 666);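 note: 0% = DMSO basal and 100% = 100 µM tamoxifen stimulation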
Procedure, shortened: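 Activity: caspase-3/7 induction, NIH 3T3 cells, 16 hr treatment at 37°C, luminescent Caspase-Glo detection; AC50 via Hill equation.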

[13] = Cellular Toxicity (caspase-3) Renal Proximal Tubule (AID 667);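 note: cells exposed to compound for 16 hours at 37 °C before detection; 0% = DMSO basal and 100% = 10 µM staurosporine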
Procedure, shortened: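 Caspase-Glo 3/7 read-out, rat primary kidney proximal tubule cells. Compound exposure 16 h, 37 °C; detection after 1 h at RT. Activity scaled to DMSO and 10 uM staurosporine.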

[14] = qHTS assay for small molecule disruptors of the mitochondrial membrane potential - 1 hr assay (AID 651754; calls by dose curve; note: % is set by controls: 0 for no effect and ±100 for the full control effect; nearly all actives have a fitted effect of over 35% in size)
Procedure, shortened: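 In this qHTS format, a 1 hr compound treatment of HepG2 cells precedes Mito-MPS staining, and membrane potential is judged from aggregate (red) against monomer (green) fluorescence intensity.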

[15] = qHTS assay for small molecule disruptors of the mitochondrial membrane potential - 5 hr assay (AID 651755; calls by dose curve; note: % is set by controls: 0 for no effect and ±100 for the full control effect; nearly all actives have a fitted effect of over 40% in size)
Procedure, shortened: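 Read-out: ratiometric Mito-MPS fluorescence, green monomer (ex 490/em 535) vs red mitochondrial aggregate (ex 540/em 590). HepG2 cells treated 5 hr at 37C before 30 min dye loading.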

[16] = molecular target: Tumor necrosis factor (Homo sapiens) (UniProt P01375); experiment: qHTS assay to identify small molecules that stimulate Tumor Necrosis Factor-alpha (TNF-alpha) secretion (AID 651757; active = well fitted curve in the direction sought with a large enough effect in the signal ratio; the % refers to the signal ratio; note: 0% is about no effect)
Sequence of Tumor necrosis factor (Homo sapiens) (P01375 whole entry, looked up): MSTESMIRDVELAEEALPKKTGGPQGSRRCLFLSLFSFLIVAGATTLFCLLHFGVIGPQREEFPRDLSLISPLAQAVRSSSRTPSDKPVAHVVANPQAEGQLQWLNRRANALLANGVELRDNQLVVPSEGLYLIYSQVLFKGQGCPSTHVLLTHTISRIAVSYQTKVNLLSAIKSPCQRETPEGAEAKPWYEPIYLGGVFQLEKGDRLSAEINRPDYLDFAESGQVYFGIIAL
Procedure, shortened: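 Using 3000 THP-1 cells per well, compounds and controls were applied for 17 hrs at 37 C. Detection followed with two labeled anti-TNF-alpha antibodies (cryptate donor, XL665 acceptor) for 3 hr at room temperature, measured by TR-FRET.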

[17] = qHTS assay for environmental chemicals that activate the Aryl hydrocarbon Receptor (AhR) signaling pathway (AID 651777); settings: 1A2-DRE human hepatoma cells, luciferase, 24 h; stronger effect = higher value; note: % of control where 0% means no effect; nearly all actives have a fitted effect of over 15% in size
Procedure, shortened: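 Human hepatoma 1A2-DRE cells stably carrying a DRE/CYP1A2 promoter–luciferase reporter, 1,200 cells/well, exposed to compound 24 hr at 37 C. Luciferase read by One-Glo luminescence after 30 min at room temperature; increased signal marks AhR activation.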

[18] = molecular target: Peroxisome proliferator-activated receptor alpha (Homo sapiens) (UniProt Q07869); experiment: qHTS assay for small molecule agonists of the peroxisome proliferator-activated receptor alpha (PPARalpha) signaling pathway (AID 651778); settings: PathHunter PPARalpha complementation, chemiluminescence, 6 h; stronger effect = higher value; note: % of control where 0% means no effect
Sequence of Peroxisome proliferator-activated receptor alpha (Homo sapiens) (Q07869 whole entry, looked up, the tested form may be a part): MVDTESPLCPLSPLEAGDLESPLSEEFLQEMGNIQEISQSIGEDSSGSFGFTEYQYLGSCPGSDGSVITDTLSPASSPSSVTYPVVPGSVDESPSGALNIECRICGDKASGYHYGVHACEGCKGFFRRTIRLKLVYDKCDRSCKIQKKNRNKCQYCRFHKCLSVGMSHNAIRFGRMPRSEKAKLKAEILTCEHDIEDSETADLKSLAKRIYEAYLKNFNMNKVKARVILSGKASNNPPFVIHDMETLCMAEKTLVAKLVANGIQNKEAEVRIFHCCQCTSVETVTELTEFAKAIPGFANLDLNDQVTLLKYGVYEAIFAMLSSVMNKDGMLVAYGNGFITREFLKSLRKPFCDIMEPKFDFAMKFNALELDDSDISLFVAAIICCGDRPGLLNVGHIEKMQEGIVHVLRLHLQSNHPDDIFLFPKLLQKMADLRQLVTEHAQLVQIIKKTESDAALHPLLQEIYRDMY
Procedure, shortened: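 Enzyme-fragment complementation assay in which ligand-bound PPARalpha translocates and forms an active enzyme that generates chemiluminescence. Cells were plated overnight, exposed to compound for 6 hr at 37 C, and then given detection reagent for 60 min at room temperature.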

[19] = molecular target: Nuclear receptor ROR-gamma (Homo sapiens) (UniProt P51449); experiment: qHTS assay for small molecule antagonists of the retinoid-related orphan receptor gamma (ROR-gamma) signaling pathway (AID 651802);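 note: CHO cells with doxycycline-induced ROR-gamma expression; luciferase reporter luminescence driven by ROR response element; series mostly up to about 92 µM; % is set by controls: 0 for no effect and ±100 for the full control effect; nearly all actives have a fitted effect of over 60% in size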
Sequence of Nuclear receptor ROR-gamma (Homo sapiens) (P51449 whole entry, looked up): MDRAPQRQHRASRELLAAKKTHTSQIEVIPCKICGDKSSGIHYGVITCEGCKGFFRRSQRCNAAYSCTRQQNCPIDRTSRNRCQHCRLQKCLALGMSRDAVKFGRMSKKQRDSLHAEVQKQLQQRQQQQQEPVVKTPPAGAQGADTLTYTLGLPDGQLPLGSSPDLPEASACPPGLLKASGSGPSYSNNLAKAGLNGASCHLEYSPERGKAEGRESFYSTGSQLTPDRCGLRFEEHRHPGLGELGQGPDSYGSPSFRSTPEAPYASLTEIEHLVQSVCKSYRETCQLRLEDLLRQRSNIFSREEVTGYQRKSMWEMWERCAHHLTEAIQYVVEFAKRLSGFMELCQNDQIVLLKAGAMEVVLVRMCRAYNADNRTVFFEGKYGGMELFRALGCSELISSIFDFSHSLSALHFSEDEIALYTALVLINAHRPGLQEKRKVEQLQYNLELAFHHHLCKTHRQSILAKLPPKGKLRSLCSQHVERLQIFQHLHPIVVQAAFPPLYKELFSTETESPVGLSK
Procedure, shortened: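 Doxycycline-induced reporter activity in engineered CHO cells (TET-inducible ROR, RORE-LUC) was measured by luminescence after 16hr compound exposure at 37C.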

[20] = molecular target: Nuclear receptor subfamily 1 group I member 2 (Rattus norvegicus) (UniProt Q9R1A7); experiment: qHTS assay for small molecule activators of the rat pregnane X receptor (rPXR) signaling pathway (AID 651751; call rule not given here; note: 0% is about no effect); settings: rPXR reporter cells, luciferase (One-Glo), 24 h
Sequence of Nuclear receptor subfamily 1 group I member 2 (Rattus norvegicus) (Q9R1A7 whole entry, looked up): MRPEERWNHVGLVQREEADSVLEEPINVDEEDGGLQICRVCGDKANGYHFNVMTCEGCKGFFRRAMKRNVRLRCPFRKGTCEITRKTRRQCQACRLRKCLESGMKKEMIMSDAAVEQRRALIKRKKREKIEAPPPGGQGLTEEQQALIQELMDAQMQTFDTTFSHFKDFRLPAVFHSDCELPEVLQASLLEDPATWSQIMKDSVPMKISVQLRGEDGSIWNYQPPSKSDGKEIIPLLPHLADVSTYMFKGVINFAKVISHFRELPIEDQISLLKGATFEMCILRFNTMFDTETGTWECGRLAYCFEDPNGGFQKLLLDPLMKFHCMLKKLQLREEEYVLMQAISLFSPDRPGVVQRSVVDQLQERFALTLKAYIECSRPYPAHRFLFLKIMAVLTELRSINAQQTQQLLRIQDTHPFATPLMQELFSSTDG

Cc1occc(=O)c1O
inactive: outcome [1] | outcome [2] | outcome [3] | outcome [4] | outcome [5] | outcome [6] | outcome [7] | outcome [8] | outcome [9] | outcome [10] | outcome [11] | outcome [12] | outcome [13] | outcome [14] | outcome [15] | outcome [16] | activation [17] 0.287% | max response [18] -2.16% | outcome [19] | max response [20] 3.86%

CC1=CC(=O)CC(C)(C)C1(O)/C=C/C(C)=C\C(=O)O (stereo not given)
inactive: outcome [1] | outcome [2] | outcome [3] | outcome [4] | outcome [5] | outcome [6] | outcome [7] | outcome [8] | outcome [9] | outcome [10] | outcome [11] | outcome [12] | outcome [13] | outcome [14] | outcome [15] | outcome [16] | activation [17] -0.944% | max response [18] 6.6% | outcome [19] | max response [20] -0.742%
